# From PubChem BioAssay
# PKM2 inhibitor = qHTS Assay for Inhibitors of Human Muscle isoform 2 Pyruvate Kinase; Pyruvate kinase PKM (Homo sapiens), P14618; purified PKM2, ATP generation, Kinase-Glo luminescence; Potency, µM (highest dose often 57.5 µM), inactives show top-dose activity change, negative = inhibition, usual class: inhibitors; hit rate 0.058% among 260,000; AID 1634, 2009; active = well fitted inhibition curve with a large enough effect; also: nearly all actives have a fitted effect of over 60% in size
# Target sequence (P14618 whole entry, looked up, canonical isoform): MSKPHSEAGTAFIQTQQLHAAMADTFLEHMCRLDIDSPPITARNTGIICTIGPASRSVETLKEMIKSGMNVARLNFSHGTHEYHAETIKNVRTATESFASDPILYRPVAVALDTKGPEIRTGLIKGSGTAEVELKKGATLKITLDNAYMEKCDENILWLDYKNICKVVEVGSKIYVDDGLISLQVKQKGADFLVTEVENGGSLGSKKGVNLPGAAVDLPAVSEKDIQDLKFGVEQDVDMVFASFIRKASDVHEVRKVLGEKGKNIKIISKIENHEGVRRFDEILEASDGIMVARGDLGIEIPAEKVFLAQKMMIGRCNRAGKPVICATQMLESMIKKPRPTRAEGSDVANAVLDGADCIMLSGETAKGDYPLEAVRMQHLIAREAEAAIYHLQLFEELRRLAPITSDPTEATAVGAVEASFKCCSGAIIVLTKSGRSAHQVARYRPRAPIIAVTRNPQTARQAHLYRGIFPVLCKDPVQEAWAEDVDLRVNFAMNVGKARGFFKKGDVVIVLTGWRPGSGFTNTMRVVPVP
#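 Coupled luciferase luminescence (Kinase-Glo) detects ATP generated from 0.1 mM ADP and 0.5 mM PEP in imidazole buffer pH 7.2 with KCl, MgCl2; 1 h at room temperature. Enzyme at intermediate activity; normalized to uninhibited and no-enzyme controls.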
# An asterisk follows results filed as active. Many of the other results were omitted from the sample, so hits are more common in it than they were. Potency is read from the fitted curve at half-maximal effect.
SMILES,PKM2 inhibitor
Cc1ccc(NC(=O)c2cnn(-c3ccccc3)c2C)cc1C,-4%
O=C(Nc1cccc(S(=O)(=O)NC2=NCCC2)c1)c1cc(-c2ccco2)nc2ccccc12,35%
CC(=O)Nc1nnc(-c2ccccn2)o1,-2%
Cc1ccc(-c2cc(C(=O)Nc3ccccc3C)c3ccccc3n2)o1,43%
O=S(=O)(Nc1ccc(-n2cnnn2)cc1)c1ccc(F)c(F)c1F,30%
N/C(=N\OC(=O)c1ccc(Cl)cc1Cl)c1ccccn1,14µM*
O=C(Nc1ccc2c(c1)OCCO2)c1ccccn1,14µM*
COc1cc(C(=O)Nc2cc(-c3ccccc3)[nH]n2)cc(OC)c1OC,63%
CSc1ccc(S(=O)(=O)N2CCC(C(=O)NCc3ccco3)CC2)cc1,72%
CN(C)c1ccc(/C=N/NC(=O)c2ccccc2O)o1,56%
COCCn1c(N)c(C(=O)NS(=O)(=O)c2ccc(C)cc2)c(=O)[nH]c1=O,114%
CSc1nnc(-c2ccco2)n1-c1ccccc1,21%
Cc1nc2cc(C(F)(F)F)ccc2n1C1CCN(C(=O)N2CCOCC2)CC1,40%
Nc1ccc(C(=O)Oc2ccc([N+](=O)[O-])cc2)cc1,61%
COc1ccccc1OCC(=O)NCCCn1ccnc1,37%
Cc1cc(C)cc(NS(=O)(=O)c2ccc3[nH]cc(C(=O)NCc4ccco4)c(=O)c3c2)c1,55%
Clc1nccnc1N/N=C/c1ccc(Br)cc1,14µM*
CN(n1cnc2ccccc2c1=O)S(C)(=O)=O,31%
c1ccc2[nH]c(CSc3nnc(-c4ccncc4)o3)nc2c1,134%
Cc1ccc(N2NC(=O)/C(=C\c3cc4c(cc3[N+](=O)[O-])OCO4)C2=O)cc1C,39%
O=c1c2sccc2nc(SCc2cc(=O)n3cc(Cl)ccc3n2)n1Cc1ccccn1,52%
O=C(c1ccco1)N1CCN(C(=O)c2cc(-c3ccccn3)nc3ccccc23)CC1,79%
Cc1occc1C(=O)N/N=C/c1ccc(N(C)C)cc1,14µM*
O=C(CCN1CCN(c2ccccc2)CC1)N/N=C/c1ccc(O)c(O)c1O,44%
O=C(O)CSc1cc(C(=O)c2ccccc2O)cn2c(=O)c3c4c(sc3nc12)CCCC4,36%
SMILES,PKM2 inhibitor
Cc1ccc2cc(CCNS(=O)(=O)c3ccc(F)cc3)c(=O)[nH]c2c1,55%
Clc1cccc(-c2noc3ncnc(Nc4ccc5c(c4)OCO5)c23)c1,-1%
C=CCOC(=O)CCP(=O)(CCC(=O)OCC=C)c1ccccc1,48%
Cc1occc1C(=O)O/N=C(\N)c1ccccc1,7.1µM*
Cc1ccc(NC(=O)CSCC(=O)Nc2ncc3c(n2)CC(c2ccco2)CC3=O)cc1 (configuration not stated),33%
Cn1cc(SCC(=O)Nc2nccs2)c2ccccc21,-9%
CC(C)(C)OC(=O)N1CCC(CNC(=O)c2ccccc2)CC1,-3%
COc1ccc(NC2CCN(C3CC(=O)N(c4ccc(F)c(Cl)c4)C3=O)CC2)cc1 (configuration not stated),30%
Cc1ccn(S(=O)(=O)c2ccc3oc(=O)ccc3c2)n1,79%
CC1(C)NC(=O)N(CC(=O)Nc2cc(S(=O)(=O)N3CCOCC3)ccc2N2CCOCC2)C1=O,37%
COc1ccc(S(=O)(=O)c2cnc3ccccc3n2)cc1,44%
CCC(=O)N(CCC(c1ccccc1)c1ccco1)Cc1cccs1 (configuration not stated),33%
COc1ccc(-c2nc3ccccc3[nH]2)cc1,13µM*
COCCNC(=O)C(c1ccc(OC)cc1)N(CCOC)C(=O)CCC(=O)Nc1nccs1 (configuration not stated),0%
C=CCN1C(=O)/C(=N/n2cnnc2)c2ccccc21,52%
O=C(COC(=O)c1cccs1)c1ccc2c(c1)OCCO2,28µM*
O=C(O)c1cccc(-n2cccc2/C=C2/NC(=O)N(c3ccc(Cl)cc3)C2=O)c1,89%
Cc1cccn2c(=O)c(/C=C3\SC(=S)NC3=O)c(NCCCN3CCOCC3)nc12,23%
CN1C(=O)/C(=C/c2cn(CC(=O)NCc3ccco3)c3ccccc23)NC1=S,80%
CCNc1sc(C(=O)c2cccs2)c(N)c1-c1nc2ccccc2s1,44%
COc1ccccc1C(=O)Nc1nc2ccccc2[nH]1,16µM*
COc1ccccc1/C=N/N1C(=O)c2cccc3cccc(c23)C1=O,62%
COCCN=C1Sc2nc3c(C)cccc3cc2CN1Cc1ccco1,57%
CCOC(=O)C1C(=O)C=C(c2ccc(C)cc2)CC1c1ccc([N+](=O)[O-])cc1 (configuration not stated),35%
COc1ccc(S(=O)(=O)N2CCN(C(=O)NCc3ccccc3)CC2)cc1,83%
SMILES,PKM2 inhibitor
COc1cc(/C=N/Nc2nn3cnnc3c3ccccc23)ccc1O,25µM*
Brc1ccc(-c2nc(-c3ccccn3)no2)o1,18µM*
COc1cc(/C=N/NC(=O)C2c3ccccc3Oc3ccccc32)ccc1O,66%
CCN1/C(=C/c2ccc3cc(C)ccc3[n+]2CC)Sc2ccccc21,4.5µM*
CCS(=O)(=O)N1CCC(C(=O)NCc2ccc(F)cc2Cl)CC1,13%
COc1ccc(S(=O)(=O)N2CCN(c3nc4ccccc4nc3-n3nc(C)cc3C)CC2)cc1,53%
O=C1c2ccccc2C(=O)N1Cc1ccc2c(c1)OCO2,44%
Cc1ccc(CN(CC2CCCO2)C(=O)CN2C(=O)C(C(C)C)Oc3ccccc32)o1 (configuration not stated),111%
COc1cccc(S(=O)(=O)N2CCN(C(=O)c3ccco3)CC2)c1,41%
Cc1ccc(C(=O)O/N=C(\N)c2ccccn2)cc1,5.6µM*
Cc1ccc(-c2nc3c(c(=O)[nH]c(=O)n3Cc3ccccc3)n2C)o1,48%
Cc1ccsc1/C=C1\CCc2ccccc2C1=O,25µM*
O=c1[nH]c(C(F)(F)F)nc2ccccc12,-23%
Cc1ccc2nc(-c3ccccc3)cn2c1,14µM*
Cc1cc(C)cc(NC(=O)Nc2ccc(N3CCCCC3)cc2)c1,46%
CC(=O)SC(C[N+](=O)[O-])c1cn(C(C)=O)c2ccccc12 (configuration not stated),60%
O=C(O)c1cc(Cl)c2c(c1)[C@@H]1C=CC[C@@H]1[C@H](c1ccc(S(=O)(=O)N3CCOCC3)cc1)N2,47%
Cc1[nH]c2ccccc2c1C(=O)/C=C\c1ccccc1Cl,44%
Cc1ccc(/C(N)=N/OC(=O)Cc2cccc3ccccc23)cc1,61%
CCOC(=O)C1=C(Cn2cnc3ccccc32)NC(=O)NC1c1cc(C)ccc1C (configuration not stated),45%
Cc1nc2ccc(N=NN(C)C)cc2[nH]1,62%
CCOC(=O)c1c(-c2ccccc2)csc1NC(=O)CSc1nnc(C)s1,60%
O=C(CSc1nnc(-c2ccncc2)s1)Nc1ccccc1,84%
O=C(NC(NNc1ccc([N+](=O)[O-])cc1)(C(F)(F)F)C(F)(F)F)c1ccc(F)cc1,34%
CCn1c2ccccc2c2cc(/C=N/n3c(-c4cc(C)[nH]n4)n[nH]c3=S)ccc21,54%
SMILES,PKM2 inhibitor
Cc1ccc(NC(=O)CN2C(=O)S/C(=C/c3ccc(-c4cc(C(=O)O)ccc4C)o3)C2=O)cc1C,36%
Cc1ccc(S(=O)(=O)N2CCN=C2SCc2cccnc2)cc1,41%
O=C(NC(=S)Nc1ccc(CN2CCOCC2)cc1)c1ccc(-c2ccc(Br)cc2)o1,-3%
O=C(COc1ccc(Cl)cc1Cl)Nc1ccccn1,14µM*
O=c1c2c3c(sc2n2cnnc2n1Cc1ccccc1)CN(Cc1ccccc1)CC3,57%
Cc1sc(C(C2C(=O)CC(C)(C)CC2=O)C2C(=O)CC(C)(C)CC2=O)cc1[N+](=O)[O-],63%
Clc1ccccc1Nc1nnc(-c2ccncc2)s1,13µM*
CCn1c(SCC(=O)Nc2ccccc2)nc2c1c(=O)n(C)c(=O)n2C,65%
O=C(CSc1nnc(-c2ccc(O)cc2)o1)Nc1cccc(O)c1,102%
